Only some compounds are listed: those with a hit (about 5.8% of all), similar ones and a draw of the others.
12-LOX inh: ALOX12 (human) lipoxygenase inhibition | hit rate 1.1% among 580,000 | Potency, µM (highest dose often 108 µM), actives largely listed as inhibitors | AID 1671190 | purified 12hLO, xylenol orange hydroperoxide absorbance
Target sequence (P18054 whole entry, looked up): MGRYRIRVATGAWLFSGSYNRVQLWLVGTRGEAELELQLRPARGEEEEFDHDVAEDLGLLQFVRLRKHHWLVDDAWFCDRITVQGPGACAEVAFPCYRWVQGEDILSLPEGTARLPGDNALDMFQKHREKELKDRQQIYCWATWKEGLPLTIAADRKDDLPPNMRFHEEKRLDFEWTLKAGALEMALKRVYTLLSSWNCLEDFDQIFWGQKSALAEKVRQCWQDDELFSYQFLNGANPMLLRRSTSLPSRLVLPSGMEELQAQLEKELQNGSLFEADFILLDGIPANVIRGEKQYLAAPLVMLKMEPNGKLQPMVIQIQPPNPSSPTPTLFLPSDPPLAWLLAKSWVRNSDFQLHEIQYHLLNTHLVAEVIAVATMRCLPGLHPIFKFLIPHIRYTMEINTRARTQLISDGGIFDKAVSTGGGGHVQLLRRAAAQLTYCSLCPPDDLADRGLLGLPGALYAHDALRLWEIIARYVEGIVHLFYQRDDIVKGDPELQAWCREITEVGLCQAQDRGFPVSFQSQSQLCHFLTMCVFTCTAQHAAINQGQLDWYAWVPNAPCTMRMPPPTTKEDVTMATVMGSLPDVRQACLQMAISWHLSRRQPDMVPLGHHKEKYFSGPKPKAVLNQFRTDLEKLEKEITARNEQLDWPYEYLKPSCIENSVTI
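Hydroperoxide product was detected by ferrous iron/xylenol orange as the 573 to 405 nm absorbance ratio. Arachidonic acid at 40 uM (final) was turned over for 30 min at room temperature by 150 nM human 12hLO, pH 7.0 Hepes buffer, after 15 min compound preincubation.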
MCF10A rerep: induces DNA re-replication in MCF 10a normal breast cells; AID 624296; hit rate 2.9% among 350,000; Potency, µM (series often up to 46.1 µM), usual class: activators; MCF 10A DNA re-replication, Hoechst nuclear intensity, 48 h; further: nearly all actives have a fitted effect of over 50% in size
KB-V1 MDR tox: KB-V1 MDR subline cytotoxicity; hit rate 3.4% among 400,000; AID 1347076; KB-V1 MDR cells viability, CellTiter-Glo, 72 h; Potency, µM (titrated, usually from 46.1 µM), usual class: cytotoxic; further: nearly all actives have a fitted effect of over 60% in size
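Drug-selected KB-V1 cells, grown in DMEM lacking phenol red with 10% FBS, receive compound titrations; after three days at 37 degrees C, surviving cell ATP is quantified by CellTiter-Glo luminescence and responses normalized and curve-fitted.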
KB-3-1 cytotox: kills parental KB-3-1 adenocarcinoma cells | KB-3-1 viability, CellTiter-Glo ATP luminescence, 72 h | Potency, µM (titrated, usually from 46.1 µM), hits mostly cytotoxic | hit rate 1.4% among 400,000 | AID 1347075; further: nearly all actives have a fitted effect of over 60% in size
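72 h, 37 °C compound treatment of KB-3-1 parental cells; CellTiter-Glo added, 10 min, luminescence read. Data corrected against DMSO-only plates and normalized before curve fitting.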
PINK1 expr mod: modulators of PINK1 expression | PINK1 immunofluorescence, high-content cytometry, 24 h | Potency, µM (top dose mostly 76.6 µM), actives largely listed as activators | hit rate 0.2% among 410,000 | AID 624263; active means well fitted activation curve with a large enough effect; inconclusive means small, poorly fitted or top-dose-only effect; cell line not stated here; further: nearly all actives have a fitted effect of over 65% in size
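Fluorescence from anti-PINK1 antibody, together with nuclear and cell stains, was scanned on a laser-scanning cytometer. Before staining, stable-line cells were incubated 24 hours with compounds at 5 concentrations; primary antibody 12 h at 10 degrees C.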
SW480 rereplic: induces DNA re-replication in SW480 colon adenocarcinoma cells. Potency, µM (highest dose often 46.1 µM), usual class: activators. SW480 DNA re-replication, Hoechst DNA content imaging, 48 h. hit rate 1.8% among 340,000. AID 624297; further: nearly all actives have a fitted effect of over 55% in size
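Readout is total intensity of Hoechst-stained nuclei, excited at 405 nm and collected at 500-530 nm. Compound treatment lasted 48 hr at 37 C in 5% CO2 before staining.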
Of the large screens only hits and unclear results are named; the others gave an inactive call; ! = not confirmed by another sample. Unless noted, the call rests on the fitted dose curve; in most records, active means well fitted curve in the direction sought with a large enough effect; inconclusive means small, poorly fitted or top-dose-only effect, or another doubt; inactive means no such curve, though single readings can be large; an effect the other way counts as inactive or inconclusive.

Cc1onc(-c2c(F)cccc2Cl)c1C(=O)NC1CCCCCC1	12-LOX inh inconclusive, MCF10A rerep inconclusive
CCOc1ccc(NS(=O)(=O)c2ccc(NS(=O)(=O)c3ccc(SC)cc3)cc2)cc1	12-LOX inh inconclusive, MCF10A rerep inconclusive, KB-V1 MDR tox 23µM
CN1C(=O)Cc2cc(S(=O)(=O)CCC(=O)NC3CCCCCCC3)ccc21	none (no result: MCF10A rerep, KB-V1 MDR tox, KB-3-1 cytotox, PINK1 expr mod, SW480 rereplic)
COc1nc2ccccc2nc1N1CCC(C(=O)Nc2cccc(C)c2)CC1	none (no result: MCF10A rerep, KB-V1 MDR tox, KB-3-1 cytotox, PINK1 expr mod, SW480 rereplic)
CC(=O)NS(=O)(=O)c1cccnc1Nc1ccc(Cl)cc1	none
O=C(c1ccc(CC2CCN(C(=O)c3nccc4ccccc34)CC2)cc1)N1CCOCC1	none (no result: MCF10A rerep, KB-V1 MDR tox, KB-3-1 cytotox, PINK1 expr mod, SW480 rereplic)
COc1ccc(NC(=S)N(CCCN2CCCC2)Cc2cccn2Cc2ccc(Cl)cc2)cc1Cl	MCF10A rerep 21µM, KB-V1 MDR tox 18µM, SW480 rereplic 23µM
Cc1nnnn1/C(=C\c1ccccc1)C(=O)OCC(=O)NC(C)(C)C	MCF10A rerep inconclusive, SW480 rereplic inconclusive
Cc1nn(Cc2c(F)c(F)c(F)c(F)c2F)c(C)c1NC(=O)c1ccc(COc2ccc(Cl)cc2Cl)o1	MCF10A rerep inconclusive, KB-V1 MDR tox 18µM, KB-3-1 cytotox inconclusive, SW480 rereplic inconclusive
OCCCCc1nccc2c1[nH]c1ccccc12	none
COc1ccccc1NS(=O)(=O)c1cccc(NC(=O)c2ccc3ccccc3n2)c1	KB-V1 MDR tox 2.6µM, KB-3-1 cytotox inconclusive
CCOC(=O)COc1ccc2c(C#N)c3ccccn3c2c1	MCF10A rerep 20.6µM, SW480 rereplic inconclusive
CC(=O)c1ccc(NC(=O)Cn2cc(S(=O)(=O)Cc3cccc(Cl)c3)c3ccccc32)cc1	none (no result: MCF10A rerep, SW480 rereplic)
Cc1cccc(OCCN2C(=O)c3ccccc3C2=O)c1	KB-V1 MDR tox inconclusive
Cc1cc(NC(=O)/C=C/c2ccc(Br)cc2)no1	KB-V1 MDR tox inconclusive, SW480 rereplic 10µM
CCCNC(=O)NNC(=O)C(C)Oc1cccc(C(F)(F)F)c1 (stereo unspecified)	none (no result: MCF10A rerep, KB-V1 MDR tox, KB-3-1 cytotox, PINK1 expr mod, SW480 rereplic)
COc1ccc(-c2nn(-c3ccccc3)cc2/C=C/C(=O)OCC(=O)Nc2ccccc2C#N)cc1	MCF10A rerep 15µM, KB-V1 MDR tox inconclusive, KB-3-1 cytotox inconclusive
COc1ccc(C(=O)N2CCCC(CCC(=O)N3CCN(c4ccccn4)CC3)C2)cc1 (stereo unspecified)	KB-V1 MDR tox 13µM
CC(C)CC(c1nnnn1CC1CCCO1)N1CCN(c2cccc(Cl)c2)CC1 (stereo unspecified)	MCF10A rerep inconclusive, KB-3-1 cytotox inconclusive, SW480 rereplic inconclusive
Cc1[nH]n(-c2ccccc2)c(=S)c1C=NCCCN=Cc1c(C)[nH]n(-c2ccccc2)c1=S	12-LOX inh 11µM
Cc1ccccc1N/N=C1\CCCNC1=O	12-LOX inh 4.5µM
Cc1ccc(NC(=S)N(CCCN2CCCC2)Cc2cccn2Cc2ccc(Cl)cc2)cc1Cl	MCF10A rerep inconclusive, SW480 rereplic inconclusive
CSCCC(NC(=O)COc1ccccc1)C(=O)N(C)Cc1c(F)cccc1Cl (stereo unspecified)	KB-V1 MDR tox inconclusive (no result: MCF10A rerep, SW480 rereplic)
Cc1cccc(OCc2ccc(C(=O)N3CCOCC3)o2)c1	none
Cn1ccnc1C(NC(=O)Nc1ccc(F)cc1)c1ccccc1F (stereo unspecified)	none (no result: MCF10A rerep, KB-V1 MDR tox, KB-3-1 cytotox, PINK1 expr mod, SW480 rereplic)
COCCn1c(C)c(C)c(S(=O)(=O)c2ccc(F)cc2)c1NC(=O)c1cccs1	none (no result: MCF10A rerep, KB-V1 MDR tox, KB-3-1 cytotox, PINK1 expr mod, SW480 rereplic)
Fc1ccccc1NC(=S)NNc1ncc(C(F)(F)F)cc1Cl	KB-V1 MDR tox inconclusive, PINK1 expr mod 16µM
Cc1nn(Cc2ccccc2)c(C)c1NC(=O)c1ccc([N+](=O)[O-])cc1[N+](=O)[O-]	KB-V1 MDR tox inconclusive, SW480 rereplic 16.4µM
CCCCNc1c(-c2ccc(OC)c(SC3CCCCC3)c2)nc2cnccn12	MCF10A rerep 16µM, SW480 rereplic inconclusive (no result: 12-LOX inh)
CC1(C(=O)Nc2ccc3c(c2)OCO3)Cc2c(-c3cccc(C(N)=O)c3)ccnc2O1 (stereo unspecified)	KB-V1 MDR tox inconclusive, KB-3-1 cytotox 7.31µM (no result: MCF10A rerep, SW480 rereplic)
O=C(NC1CCCCC1)C(c1ccc(O)cc1)N(CC1CCCO1)C(=O)C1COc2ccccc2O1 (stereo unspecified)	KB-V1 MDR tox 21µM
Fc1ccccc1CNc1ncnc2sccc12	none
NC(=O)N1CCC2(CC1)NC(=O)N(c1ccccc1)N2	12-LOX inh inconclusive
CC(=O)NS(=O)(=O)c1cccnc1Nc1cccc(Cl)c1C	SW480 rereplic 0.52µM
COCCN1C(=O)CC[C@]2(C(=O)NCc3cccc(OC)c3OC)CCCC[C@@H]12	none (no result: MCF10A rerep, KB-V1 MDR tox, KB-3-1 cytotox, PINK1 expr mod, SW480 rereplic)

Assay outcomes (PubChem)
